Bioassay records (PubChem BioAssay)
ATG4B inhibitor: blocks human ATG4B protease cleavage of LC3 substrate; 0.51% of 340,000 active; Q9Y4P1; ATG4B cleavage of LC3-PLA2, NBD-HPC fluorescence, 1 h; inhibition, % at 8.33 µM; AID 504462; in the data active = inhibition above about 40%
Neddylation inh: cullin neddylation inhibition; P61081+Q13564; TR-FRET cullin neddylation, biochemical; inhibition, % at 25 µM; 0.58% of 360,000 active; in the data active = inhibition above about 36%
Rin1 Abl inh: inhibitors of human Rin1-Abl protein interaction | AID 588664 | 0.4% of 360,000 active | P00519+Q13671 | TR-FRET Rin1/Abl binding, biochemical | inhibition, % at 7.35 µM; in the data active = inhibition above about 5%, passing the limit was not always enough
SUMO1 PPI mod: modulators of human SUMO1-mediated protein-protein interactions. P63165. SUMO1 binding to a labelled peptide, TR-FRET, 1 h. inhibition, % at 20 µM. 0.33% of 360,000 active; in the data active = inhibition above about 37%
Rin1 Abl conf: Rin1-Abl interaction inhibition confirmation; shares compounds with Rin1 Abl inh; TR-FRET Rin1-Abl binding, purified proteins; inhibition, % at 7.35 µM; 49% of 1,300 active; AID 602124
GFP quench: GFP fluorescence interference artifact | inhibition, % at 6.75 µM | inhibitors/quenchers counterscreen | AID 602125 | shares compounds with Rin1 Abl inh | 8.5% of 1,300 active;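 note: ABL1-eGFP fusion protein alone without its partner RIN1-SBP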
GFP quench dose: quenches GFP in dose response, Rin1-Abl counter-screen; 230 tested, under 10 active; GFP fluorescence interference/quenching counterscreen; IC50, µM; shares compounds with Rin1 Abl inh; call rule not given here;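 note: ABL1-eGFP fusion protein alone without its RIN1 binding partner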
A number is an active result; i = inactive; nt = not tested or not shown. Most compounds without a hit are left out; they make up all but 1.7% or so of the library. Cut-off read from the data, not from the text of the source, unless noted: active = inhibition above about 6.5%; inactive = the rest.

SMILES	ATG4B inhibitor	Neddylation inh	Rin1 Abl inh	SUMO1 PPI mod	Rin1 Abl conf	GFP quench	others
COc1ccc(CN(C)CCCn2ccc(NC(=O)OCc3ccccc3)nc2=O)cc1OC	nt	i	14.5	i	22.4	i	GFP quench dose=i
CC(=O)Nc1ccc(C(=O)Nc2ccc(S(=O)(=O)N3CCCC3)cc2)cc1	i	i	i	i	nt	nt
CN=c1scc(-c2ccccc2F)n1/N=C/c1ccc[nH]1	i	i	i	i	nt	nt
C#CCOCCOCCOCCNc1nc(N2CCN(C(=O)CCCCCCCCCCNC(=O)Cn3cc(CCCCCN)nn3)CC2)nc(N2CCN(C(=O)CCCCCCCCCCNC(=O)[C@@H](CCC(=O)O)n3cc(CCCCCN)nn3)CC2)n1	i	i	i	i	nt	nt
O=C(COc1ncnc2c1cnn2-c1ccccc1)Nc1ccc(S(=O)(=O)N2CCCCC2)cc1	i	i	8.8	i	i	i
CN=c1scc(-c2ccccc2F)n1/N=C/c1ccc(O)c(O)c1O	i	i	6.3	i	8.8	6.7
CCn1c(C)nc2cc(C(=O)N/N=C/c3cccc(OC)c3O)ccc21	i	i	i	i	nt	nt
CCCc1nc2c(Cl)cc(C(F)(F)F)cn2c1Cc1ccc(OC)cc1C	nt	i	nt	i	nt	nt
O=C(CCS(=O)(=O)c1ccc(Br)cc1)N1CCN(c2ccccc2Cl)CC1	i	i	9.0	i	i	i
O=C(NCc1ccccc1F)Nc1nnc([C@H]2C[C@H](O)[C@@H](CO)O2)s1	nt	i	i	i	nt	nt
COc1ccccc1N1CCN(Cc2ccc(O)c3ncccc23)CC1	i	i	18.2	i	i	i
CCOc1ccc(CNC(=O)c2ccco2)cc1	i	i	i	i	nt	nt
C=CCNc1ncnc2c1ncn2[C@H]1CN(Cc2cccs2)C[C@@H](CO)O1	nt	i	i	i	nt	nt
COc1ccc(/C=C2/C(=O)N(c3ccccc3)N=C2C)cc1OC	i	i	18.5	i	i	i
Cc1c(Cl)cccc1NC(=O)c1cc(S(=O)(=O)N2CCOCC2)cn1C	i	i	8.4	i	i	i
O=C(CCN1C(=O)/C(=C\c2ccco2)SC1=S)Nc1ccc(C(=O)O)c(O)c1	i	i	10.5	65.5	i	7.3
O=C(N/N=C\c1ccc(F)cc1)c1ccc(F)cc1	i	i	i	i	nt	nt
Cc1cccc(C(=O)Nc2scc(-c3ccc(Br)cc3)c2C(=O)O)c1	i	i	i	i	nt	nt
S=C(NCC1COc2ccccc2O1)Nc1ccccc1 (centres undefined)	i	i	i	i	nt	nt
O=S(=O)(c1ccc2nc(-c3ccccc3)[nH]c2c1)N1CCN(c2cccc(Cl)c2)CC1	i	i	i	i	nt	nt
C[C@@H](NS(=O)(=O)c1cc(Cl)ccc1F)[C@H](O)c1ccccc1	i	i	i	i	nt	nt
CN(C)c1cccc(CNC(=O)c2ccc3nc([C@@H]4O[C@H](CO)[C@H](O)[C@H](O)[C@H]4O)[nH]c3c2)c1	nt	i	14	i	i	i
Cc1oc(-c2ccccc2Cl)nc1CS(=O)CC(=O)NCc1ccco1 (centres undefined)	i	i	i	i	nt	nt
Cc1ccc(NS(=O)(=O)N2CCCCC2)cc1	i	i	i	i	nt	nt
CC(C)N=c1scc(-c2cccs2)n1/N=C/c1ccc(O)c(O)c1O	i	i	14	i	12	i
SMILES	ATG4B inhibitor	Neddylation inh	Rin1 Abl inh	SUMO1 PPI mod	Rin1 Abl conf	GFP quench	others
CC1(C(=O)NS(=O)(=O)c2cccc(F)c2)CCN1C(=O)Cc1cccs1 (centres undefined)	nt	i	i	i	nt	nt
CN(C)C=Nc1ccc([N+](=O)[O-])c2ccccc12	nt	i	i	i	nt	nt
CCN(CC)c1ccc2cc(C(=O)NNC(=O)c3ccc(S(=O)(=O)N4CCCCC4)cc3)c(=O)oc2c1	i	i	4.7	i	i	i
Cc1ccc(N2C(N)=C(C#N)C(c3cccnc3)C3=C2CCCC3=O)cc1 (centres undefined)	i	i	i	i	nt	nt
O=C(CN1C(=O)CSc2cc(S(=O)(=O)N3CCCCCC3)ccc21)NCCc1ccccc1	i	i	6.1	i	i	i
CC(=O)NC(c1ccc(C)cc1)c1cc(Cl)c2cccnc2c1O (centres undefined)	i	i	7.0	i	i	i
CCOc1ccc(C(C(=O)NCC2CCCO2)N(C(=O)c2snc(C(N)=O)c2N)c2ccc3c(c2)OCCO3)cc1 (centres undefined)	i	i	16.0	i	23.1	i
COc1ccc(-c2ccnc3c(C(=O)O)cnn23)cc1	i	nt	9.6	i	i	i
CCN(CC)c1nc2c3c(nc4c(c3c1C#N)CC(=O)N4c1ccc(Cl)cc1)NC(C)=N2	i	i	15	i	14	i
CC1CCCCN1c1ncnc(N)c1[N+](=O)[O-] (centres undefined)	i	i	7.2	i	i	i
CC(=O)Nc1ccc(C(=O)N/N=C/c2ccc(F)cc2)cc1	i	i	10	i	i	i
CC(C)C[C@H]1CN(CCCC[C@@H]2CNC(=O)C(=O)N2CC2CCCCC2)C(=O)C(=O)N1Cc1ccccc1	nt	i	nt	i	nt	nt
O=C1NC(=O)c2c(NC(=O)C3CCCO3)cccc21 (centres undefined)	i	i	i	i	nt	nt
CC(=O)Nc1cccc(-c2ccnc3c2CC(C)(C(=O)NCc2ccc(N(C)C)cc2)O3)c1 (centres undefined)	nt	i	6.7	i	i	i
O=C(O)CCC(=O)N1N=C(c2ccc(Br)cc2)CC1c1cccs1 (centres undefined)	i	i	i	i	nt	nt
CCC(C)(C)n1nnnc1C(c1cccnc1)N1CCCc2ccccc21 (centres undefined)	i	i	43.0	i	47.6	i	GFP quench dose=i
C#CCOCCOCCOCCNc1nc(N2CCN(C(=O)CCCCCCCCCCNC(=O)Cn3cc(CCCCCN)nn3)CC2)nc(N2CCN(C(=O)CCCCCCCCCCNC(=O)[C@@H](CCSC)n3cc(CCO)nn3)CC2)n1	i	i	14	i	13	i
O=C(Cc1ccc(NC2=NC3CS(=O)(=O)CC3S2)cc1)NCc1ccccc1Cl (centres undefined)	i	i	16.2	i	16.4	i
O=C(O)c1ccc(-c2ncc[nH]2)cc1	i	nt	9.3	i	i	i
CCCCOC(=O)c1ccc(NC(=O)CN2C(=O)NC3(CCCCCC3)C2=O)cc1	i	i	11.8	i	10.1	i
Cc1cccc(-c2cnc(C(O)c3ccc(Cl)cc3C)[nH]2)c1 (centres undefined)	nt	i	i	i	nt	nt
O=C(CCS(=O)(=O)c1ccc(Br)cc1)N1CCN(c2ccccc2F)CC1	i	i	i	i	nt	nt
Cc1nn(CC(=O)NCc2cccc(F)c2)c(=O)c2cccn12	i	i	8.6	i	i	i
O=C(NC1CCCCC1)C(c1ccccc1)n1c(=O)c(-c2cc3ccccc3[nH]2)nc2ccccc21 (centres undefined)	nt	nt	nt	i	nt	nt
Cc1ccccc1CN1C[C@H]2CON(C)[C@H]2C[C@H]1c1cccc(Br)c1	nt	i	i	i	nt	nt
c1ccc2c(c1)ncn2-c1cncnc1	nt	i	i	i	nt	nt
CCSc1nnc(NC(=O)CSc2nc3c(c(=O)n2C)SC(C)C3)s1 (centres undefined)	i	i	9.5	i	i	i
